Test results published in PubChem BioAssay (Tox21).
Records with an inconclusive call do not appear. Entries that show only a call come without a potency. Calls of active or inactive are those of the source. The call rests on the fitted dose curve.

assay: p53 small molecule agonists, cell-based qHTS assay: qHTS cell viability counter screen (AID 1963581); settings: p53RE-bla HCT-116 viability, ATP luminescence, 16 h; series mostly up to 66 µM; further: nearly all actives have a fitted effect of over 45% in size
Source text: National Center for Advancing Translational Sciences [NCATS]
Division of Preclinical Innovation [DPI]
U.S. Environmental Protection Agency [EPA]
National Institutes of Environmental Health Sciences [NIEHS]
National Toxicology Program [NTP]
U.S. Food and Drug Administration [FDA]
p53, a tumor suppressor protein, is activated following cellular insult, including DNA damage and other cellular stresses. The activation of p53 regulates cell fate by inducing DNA repair, cell cycle arrest, apoptosis, or cellular senescence. The activation of p53, therefore, is a good indicator of DNA damage and other cellular stresses. The CellSensor p53RE-bla HCT-116 cell line (Invitrogen) contains a stably integrated beta-lactamase reporter gene under control of the p53 response elements. The activation of the reporter gene under culture conditions can be detected by fluorescence intensity. This cell line was used to screen the Tox21 compound library in a 1536-well plate format and to identify agonists that activate the p53 signaling pathway. The cytotoxicity of the Tox21 compound library against the p53 RE-bla HCT-116 cell line was tested in parallel by measuring the intra cellular ATP content in the same wells.
Tox21 Assay Protocol Summary:
The p53RE-bla cells were dispensed at 4,000 cells/5 ul/well in 1536-well black wall/clear bottom plates using a Multidrop dispenser. After the assay plates were incubated at a 37 C/5% CO2 incubator for 5 hours, 23 nL of compounds dissolved in DMSO, positive controls or DMSO only was transferred to the assay plate by a pin tool. The plates were incubated at 37 C for 16 hours. After 1 uL of LiveBLAzerTM B/G FRET substrate was added using a Flying Reagent Dispenser, the plates were incubated at room temperature for 2 hours, and fluorescence intensity was measured by an Envision plate reader. For cell viability readout that measures cytotoxicity, 4 ul/well of CellTiter-Glo reagent was added into the assay plates using a Flying Reagent Dispenser. After 30 min incubation at room temperature, the luminescence intensity in the plates was measured using a ViewLux plate reader.
Potency means the concentration at half of the fitted maximal effect.

Row | SMILES | Potency | activity change, negative = cytotoxicity
1 | O=C(O)c1c(Cl)ccc2cc(Cl)cnc12 | inactive | 
2 | O=C1c2ccccc2C(=O)c2ccccc21 |  | 5.09% [at 13.5 µM] (inactive)
3 | COc1cc(CC(C)N)cc(OC)c1OC (stereo not given) | inactive | 
4 | CCOP(=S)(OCC)SC(CCl)N1C(=O)c2ccccc2C1=O (stereo not given) | inactive | 
5 | FC(F)C(F)(F)OCC(Cn1cncn1)c1ccc(Cl)cc1Cl (stereo not given) | inactive | 
6 | [Cl][Sb]([Cl])[Cl] | inactive | 
7 | Cc1ccc(-c2c(Cl)nc(C#N)n2S(=O)(=O)N(C)C)cc1 | inactive | 
8 | Nc1cc(Cl)ccc1O | inactive | 
9 | Nc1c(Cl)c(F)nc(OCC(=O)O)c1Cl | inactive | 
10 | O=C(O)c1ccc2[nH]cc(CCCCN3CC=C(c4ccccc4)CC3)c2c1 | inactive | 
11 | CC(C)(C)OC(=O)c1ncn2c1[C@@H]1CCCN1C(=O)c1c(Br)cccc1-2 | inactive | 
12 | Cc1cnc2c(C(=O)O)c(Cl)ccc2c1 | inactive | 
13 | NC(=O)C(Cl)Cl | inactive | 
14 | C[As+](C)(C)CC(=O)[O-] | inactive | 
15 | Brc1ccc(Oc2ccc(Br)cc2Br)c(Br)c1 | inactive | 
16 | CC(=O)[O][Sn]([c]1ccccc1)([c]1ccccc1)[c]1ccccc1 | 10.2 µM (active) | 
17 | CC(=O)O[C@H]1CC[C@@]2(C)C(=CC[C@@H]3[C@@H]2CC[C@]2(C)C(=O)CC[C@@H]32)C1 | inactive | 
18 | CN1CCC(O)(c2ccc(F)cc2)C(C(=O)c2ccc(F)cc2)C1 (stereo not given) | inactive | 
19 | O=S1(=O)OC(c2cc(Br)c(O)c(Br)c2)(c2cc(Br)c(O)c(Br)c2)c2ccccc21 | 18.7 µM (active) | 
20 | ClC1=C(Cl)[C@]2(Cl)[C@H]3[C@H]([C@@H]4C=C[C@H]3C4)[C@@]1(Cl)C2(Cl)Cl | inactive | 

Row | SMILES | Potency | activity change, negative = cytotoxicity
21 | CCCCC(CC)COP(=O)(Oc1ccccc1)Oc1ccccc1 (stereo not given) | inactive | 
22 | ClC(Cl)C(Cl)(Cl)Cl | inactive | 
23 | C=CC(=O)OC | inactive | 
24 | CC(C)(N)Cc1ccc(Cl)cc1 | inactive | 
25 | O=[N+]([O-])c1ccc(F)c([N+](=O)[O-])c1 | inactive | 
26 | CCS(=O)(=O)CCSP(=O)(OC)OC | inactive | 
27 | C(COCC1CO1)OCC1CO1 (stereo not given) | inactive | 
28 | CC(C)O.CC(C)O.OCCN(CCO)CCO.OCCN(CCO)CCO.[Ti] | inactive | 
29 | Fc1ccc(C(OCCN2CCN(CCCc3ccccc3)CC2)c2ccc(F)cc2)cc1 | inactive | 
30 | CCCCN(CCCC)C(=S)S | inactive | 
31 | CCC1(C2=NCCN2)Cc2ccccc2O1 (stereo not given) | inactive | 
32 | N#Cc1ccc(N(CC(N)=O)CC(F)(F)F)cc1C(F)(F)F | inactive | 
33 | COc1cc(CC#N)cc(OC)c1OC | inactive | 
34 | O=C1OC(=O)C2C1C1(Cl)C(Cl)=C(Cl)C2(Cl)C1(Cl)Cl (stereo not given) | inactive | 
35 | CCOP(=O)(OCC)O/C(=C/Cl)c1ccc(Cl)cc1Cl | inactive | 
36 | CCN1CCC2(CC1)COc1cc3c(cc12)N(C(=O)c1ccc(-c2ccc(-c4nnc(C)o4)cc2C)cc1)CC3 | 42.2 µM (active) | 
37 | CCOP(=S)(OCC)SCSP(=S)(OCC)OCC | inactive | 
38 | CC(C)CCCCCCCOP(=O)(Oc1ccccc1)Oc1ccccc1 | inactive | 
39 | O=C1C(Cl)C(CCl)CN1c1cccc(C(F)(F)F)c1 (stereo not given) | inactive | 
40 | C=CC(=O)OCC(C)O (stereo not given) | inactive | 
